These results are taken from the supplement of paper PMC10037445.

Test [1] deals with RAW-Dual. The experiment in a line: NF-kB SEAP reporter activity, fold change vs agonist alone; cytotoxicity flag (confluency mask): not cytotoxic; higher = enhanced NF-kB activity. The method in brief:
(§1)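 Supernatant from RAW-Dual macrophages was read after 20 hours for IRF by QuantiLuc luminescence and for NF-κB by QuantiBlue absorbance at 620 nm. The cells (50,000 cells/well in DMEM, 384-well plates, 37 °C, 5% CO2) had received 50 nL of library stock by pin tool and, 1 h later, a PRR agonist. Reporter activity is expressed relative to agonist-alone wells as fold change, and wells were flagged cytotoxic if IncuCyte confluency was under 70% of agonist controls in both mask sets.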

Test [2] relates to RAW-Dual. The experiment in a line: NF-kB SEAP reporter activity, fold change vs agonist alone; higher = enhanced NF-kB activity. The note with it: cytotoxicity flag (confluency mask): not cytotoxic. A digest of the protocol: as §1
Setting [3] is: agonist: ODN 1826 (TLR9) 0.5 ug/mL.
[4] abbreviates: agonist: Pam2CSK4 (TLR2/6) 0.1 ug/mL.
[5] abbreviates: agonist: Pam3CSK4 (TLR2/1) 0.1 ug/mL.
[6] abbreviates: library stock concentration (final ~1000-fold dilution): 10 mM, agonist: Imiquimod (TLR7) […].
[7] abbreviates: library stock concentration (final ~1000-fold dilution): 10 mM, agonist: MPLA (TLR4) […].

Where “and” joins values, the source holds several entries; their conditions need not be identical. Equal values may be shown once. In all, about 2,900 compounds were measured (“NF-kB SEAP reporter activity, fold change vs agonist alone”: median about 0.99, highest 2% from about 2.6 on). For the sample, the highest values were picked, then their nearest neighbours and some compounds at random.

Take `O=C(O)CSc1cc(NS(=O)(=O)c2ccc(Br)cc2)c2ccccc2c1O` (library stock concentration (final ~1000-fold dilution): 10 mM): the “NF-kB SEAP reporter activity” value in the test on RAW-Dual [1] (agonist: LPS (TLR4) 0.1 ug/mL) worked out at 3.16; in the test with RAW-Dual [1] (setting [3]), 1.31; with RAW-Dual [1] (setting [4]), 1.24; in the test on RAW-Dual [1] (setting [5]) it was 2.31.

`CC(C)(C)C(=O)Oc1ccc(S(=O)(=O)Nc2ccccc2C(=O)NCC(=O)O)cc1`: the “NF-kB SEAP reporter activity” value in the test on RAW-Dual [2] (setting [6]) came to 0.966.

Regarding `CC(C)(C)C(=O)Oc1ccc(S(=O)(=O)Nc2ccccc2C(=O)NCC(=O)O)cc1` (library stock concentration (final ~1000-fold dilution): 10 mM), the “NF-kB SEAP reporter activity” value in the test on RAW-Dual [1] (agonist: LPS (TLR4) 0.1 ug/mL) was 1.36 and 1.08; with RAW-Dual [1] (setting [3]), 0.906 and 0.939; with RAW-Dual [1] (setting [4]), 1.39 and 1; in the test with RAW-Dual [1] (setting [5]), 0.652 and 1.02.

As for `O=C(O)CSc1nnc(Br)n1-c1ccc(C2CC2)c2ccccc12`, in the test on RAW-Dual [2] (setting [7]), the “NF-kB SEAP reporter activity” value was determined as 0.983.

Consider `O=C(O)CSc1nnc(Br)n1-c1ccc(C2CC2)c2ccccc12` (library stock concentration (final ~1000-fold dilution): 10 mM), for which the “NF-kB SEAP reporter activity” value is 1.32 with RAW-Dual [1] (agonist: LPS (TLR4) 0.1 ug/mL), 1.01 in the test on RAW-Dual [1] (setting [3]), 1.24 with RAW-Dual [1] (setting [4]) and 1.18 in the test on RAW-Dual [1] (setting [5]).

`O=C(O)CSc1cc(NS(=O)(=O)c2ccc(Br)cc2)c2ccccc2c1O`: the “NF-kB SEAP reporter activity” value in the test with RAW-Dual [2] (setting [6]) came out at 1.12; in the test on RAW-Dual [2] (setting [7]) it was 2.21.

Take `CSCCNc1nc(SCCC(F)(F)F)nc2c1ncn2C1OC(COP(=O)(O)OP(=O)(O)C(Cl)(Cl)P(=O)(O)O)C(O)C1O` (centres undefined) (library stock concentration (final ~1000-fold dilution): 10 mM water): the “NF-kB SEAP reporter activity” value was 1.15 with RAW-Dual [1] (agonist: LPS (TLR4) 0.1 ug/mL), 1.26 with RAW-Dual [1] (setting [3]), 1.18 with RAW-Dual [1] (setting [4]) and 0.935 in the test with RAW-Dual [1] (setting [5]).

For `CSCCNc1nc(SCCC(F)(F)F)nc2c1ncn2C1OC(COP(=O)(O)OP(=O)(O)C(Cl)(Cl)P(=O)(O)O)C(O)C1O` (centres undefined), the “NF-kB SEAP reporter activity” value with RAW-Dual [2] (library stock concentration (final ~1000-fold dilution): 10 mM water, agonist: Imiquimod (TLR7) […]) worked out at 0.972; in the test on RAW-Dual [2] (library stock concentration (final ~1000-fold dilution): 10 mM water, agonist: MPLA (TLR4) […]), 1.04.

For the compound `CCC1OC(=O)C(C)C(OC2CC(C)(OC)C(O)C(C)O2)C(C)C(OC2OC(C)CC(N(C)C)C2O)C(C)(O)CC(C)C(=O)C(C)C(O)C1(C)O.N#CS` (centres undefined) (library stock concentration (final ~1000-fold dilution): 10 mM), the “NF-kB SEAP reporter activity” value in the test with RAW-Dual [1] (agonist: LPS (TLR4) 0.1 ug/mL) came out at 1.06; in the test with RAW-Dual [1] (setting [3]), 0.88; with RAW-Dual [1] (setting [4]), 1.07; in the test with RAW-Dual [1] (setting [5]), 1.08.

For `CCC1OC(=O)C(C)C(OC2CC(C)(OC)C(O)C(C)O2)C(C)C(OC2OC(C)CC(N(C)C)C2O)C(C)(O)CC(C)C(=O)C(C)C(O)C1(C)O.N#CS` (centres undefined), the “NF-kB SEAP reporter activity” value with RAW-Dual [2] (setting [7]) came out at 1.07.

For `COc1cc(CCC(O)CC(O)CCc2ccc(O)c(OC)c2)ccc1O` (centres undefined) (library stock concentration (final ~1000-fold dilution): 10 mM), the “NF-kB SEAP reporter activity” value with RAW-Dual [1] (agonist: LPS (TLR4) 0.1 ug/mL) is 1.41; with RAW-Dual [1] (setting [3]), 1.15; in the test on RAW-Dual [1] (setting [4]) it was 1.08; with RAW-Dual [1] (setting [5]) it was 1.06.

`COc1cc(CCC(O)CC(O)CCc2ccc(O)c(OC)c2)ccc1O` (centres undefined): the “NF-kB SEAP reporter activity” value in the test with RAW-Dual [2] (setting [6]) stood at 1.04; in the test with RAW-Dual [2] (setting [7]) it was 1.05.

Consider `COC1=CC(c2cc3ccccc3[nH]2)=N/C1=C\c1[nH]c(C)cc1C.CS(=O)(=O)O`, for which the “NF-kB SEAP reporter activity” value with RAW-Dual [2] (setting [6]) was determined as 1.4; in the test on RAW-Dual [2] (setting [7]) it was 2.78.

As for `COC1=CC(c2cc3ccccc3[nH]2)=N/C1=C\c1[nH]c(C)cc1C.CS(=O)(=O)O` (library stock concentration (final ~1000-fold dilution): 10 mM), the “NF-kB SEAP reporter activity” value in the test on RAW-Dual [1] (agonist: LPS (TLR4) 0.1 ug/mL) amounted to 8.62; in the test on RAW-Dual [1] (setting [3]), 1.9; in the test on RAW-Dual [1] (setting [4]), 2.55; in the test with RAW-Dual [1] (setting [5]) it was 3.87.

As to `CCOC(=O)COc1ccc(/C=C2\SC(=S)NC2=O)cc1OC` (library stock concentration (final ~1000-fold dilution): 10 mM), the “NF-kB SEAP reporter activity” value amounted to 1.04 in the test on RAW-Dual [1] (agonist: LPS (TLR4) 0.1 ug/mL), 0.889 with RAW-Dual [1] (setting [3]), 0.889 with RAW-Dual [1] (setting [4]) and 1.1 in the test with RAW-Dual [1] (setting [5]).

Regarding `CCOC(=O)COc1ccc(/C=C2\SC(=S)NC2=O)cc1OC`, the “NF-kB SEAP reporter activity” value in the test with RAW-Dual [2] (setting [6]) was found to be 0.985; with RAW-Dual [2] (setting [7]) it was 1.1.

Consider `CCOC(=O)C1=CCCCC1S(=O)(=O)Nc1ccc(F)cc1Cl` (centres undefined) (library stock concentration (final ~1000-fold dilution): .1 mM), for which the “NF-kB SEAP reporter activity” value turned out to be 0.288 with RAW-Dual [1] (agonist: LPS (TLR4) 0.1 ug/mL), 1.09 in the test on RAW-Dual [1] (setting [3]), 1.36 in the test on RAW-Dual [1] (setting [4]) and 1.39 in the test on RAW-Dual [1] (setting [5]).

In the case of `CCOC(=O)C1=CCCCC1S(=O)(=O)Nc1ccc(F)cc1Cl` (centres undefined), the “NF-kB SEAP reporter activity” value with RAW-Dual [2] (library stock concentration (final ~1000-fold dilution): .1 mM, agonist: Imiquimod (TLR7) […]) stood at 1.2; with RAW-Dual [2] (library stock concentration (final ~1000-fold dilution): .1 mM, agonist: MPLA (TLR4) […]), 0.252.

Take `NC(=O)c1ccc(OCCCN2CC3CCCC3C2)cc1` (centres undefined): the “NF-kB SEAP reporter activity” value in the test with RAW-Dual [2] (setting [6]) came to 0.844; with RAW-Dual [2] (setting [7]), 1.05.

On to `N=C(N)c1ccc(OCCCCCOc2ccc(C(=N)N)cc2)cc1.O=S(=O)(O)CCO.O=S(=O)(O)CCO` (library stock concentration (final ~1000-fold dilution): 10 mM), for which the “NF-kB SEAP reporter activity” value turned out to be 3.88 in the test on RAW-Dual [1] (agonist: LPS (TLR4) 0.1 ug/mL), 1.22 in the test with RAW-Dual [1] (setting [3]), 0.758 in the test on RAW-Dual [1] (setting [4]) and 1.06 in the test with RAW-Dual [1] (setting [5]).

On to `CS(=O)(=O)O.CS(=O)(=O)O.N=C(N)Nc1ccc(C(=O)Oc2ccc3cc(C(=N)N)ccc3c2)cc1`, for which the figures for the “NF-kB SEAP reporter activity” value in the test with RAW-Dual [2] (setting [6]) and with RAW-Dual [2] (setting [7]) were 1.01 and 1.02, respectively.

On to `N=C(N)c1ccc(OCCCCCOc2ccc(C(=N)N)cc2)cc1.O=S(=O)(O)CCO.O=S(=O)(O)CCO`, for which the “NF-kB SEAP reporter activity” value was determined as 1.39 with RAW-Dual [2] (setting [6]) and 1.89 in the test with RAW-Dual [2] (setting [7]).

On to `CS(=O)(=O)O.CS(=O)(=O)O.N=C(N)Nc1ccc(C(=O)Oc2ccc3cc(C(=N)N)ccc3c2)cc1` (library stock concentration (final ~1000-fold dilution): 10 mM), for which the “NF-kB SEAP reporter activity” value in the test on RAW-Dual [1] (agonist: LPS (TLR4) 0.1 ug/mL) was 1.08; in the test with RAW-Dual [1] (setting [3]), 1.05; with RAW-Dual [1] (setting [4]), 1.02; with RAW-Dual [1] (setting [5]) it was 0.924.

For `NC(=O)c1ccc(OCCCN2CC3CCCC3C2)cc1` (centres undefined) (library stock concentration (final ~1000-fold dilution): 10 mM), the “NF-kB SEAP reporter activity” value came to 0.976 in the test on RAW-Dual [1] (agonist: LPS (TLR4) 0.1 ug/mL), 0.696 with RAW-Dual [1] (setting [3]), 0.926 in the test with RAW-Dual [1] (setting [4]) and 1.14 with RAW-Dual [1] (setting [5]).
